Compound activity: PubChem, several laboratories
The full list was thinned out, with hits kept by preference.
GALR2 ag – agonists of human galanin receptor 2 (GALR2); GALR2-expressing cells, agonist activation read-out; activation, % (concentration not given with the values); 0.48% of 140,000 active; AID 803; in the data active = activation above about 5%, passing the limit was not always enough;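 also: 0% = vehicle buffer wells and 100% = reference agonist at full effect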
Target sequence (O43603 whole entry, looked up): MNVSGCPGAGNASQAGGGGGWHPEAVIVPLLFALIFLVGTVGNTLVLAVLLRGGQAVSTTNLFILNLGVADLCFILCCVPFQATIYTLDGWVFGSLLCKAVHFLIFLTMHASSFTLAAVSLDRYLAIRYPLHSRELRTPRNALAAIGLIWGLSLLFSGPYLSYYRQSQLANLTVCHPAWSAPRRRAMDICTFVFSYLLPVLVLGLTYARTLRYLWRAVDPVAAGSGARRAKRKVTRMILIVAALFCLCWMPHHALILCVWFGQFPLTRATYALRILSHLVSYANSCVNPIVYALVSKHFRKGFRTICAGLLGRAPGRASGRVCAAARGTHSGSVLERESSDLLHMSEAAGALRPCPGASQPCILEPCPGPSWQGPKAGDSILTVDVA
PostGolgi ctrl – inhibits growth of the yeast control strain; efflux-deficient yeast background strain, growth absorbance A615, 16 h; inhibition, % at 10 µM; 5% of 98,000 active; AID 738
S1P2 agonist – activates the human S1P2 receptor | S1P2-expressing cell line, agonist reporter read-out | activation, % at 4.5 µM | 0.46% of 97,000 active | AID 729; in the data active = activation above about 16%;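 also: 0% = vehicle low control and 100% = maximal reference agonist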
GALR2 blocker – blocks the human galanin receptor 2; AID 828; GALR2-expressing cells, antagonist mode; 0.39% of 140,000 active; inhibition, % at 4 µM; O43603; in the data active = inhibition above about 27%;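 also: cells stimulated with galanin 1-16 at roughly its EC80; 0% = agonist challenge control and 100% = basal control without agonist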
PostGolgi yeast – growth inhibition of a yeast mutant, post-Golgi transport screen | 0.9% of 98,000 active | AID 739 | post-Golgi transport phenotypic cell assay | inhibition, % at 10 µM;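 also: yeast cells grown in 1536-well plates; yeast grown about 18 h at 30C before absorbance read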
S1P2 blocker – blocks the human S1P2 receptor; inhibition, % at 5 µM; 0.21% of 97,000 active; AID 736; O95136; cell-based S1P2 antagonist assay, inhibition at 5 uM; in the data active = inhibition above about 45%;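 also: CRE beta-lactamase reporter cells expressing human S1P2 stimulated with S1P; 0% = agonist at EC80 alone and 100% = agonist plus reference antagonist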
* = called active by the depositor; / = no result shown. Rule as the data show it, unless noted: active = inhibition above about 30%; inactive = the rest.

SMILES | GALR2 ag | PostGolgi ctrl | S1P2 agonist | GALR2 blocker | PostGolgi yeast | S1P2 blocker
S=C1NCCOCCNC(=S)NCCOCCOCCOCCN1 | -1 | / | / | 11 | / | /
Cc1cc(NC(=O)COC(=O)c2oc3c(ccc4ccccc43)c2C)no1 | 5.1* | / | / | 2 | / | /
COc1ccc(C(=O)Oc2coc(CSc3nnc(NC(=O)c4cccs4)s3)cc2=O)cc1 | -1 | / | / | 0 | / | /
Fc1ccc(N2CCN(C(c3cccs3)c3nnnn3CCc3ccccc3)CC2)cc1 (configuration not stated) | -1 | 37* | -1 | 0 | 12 | 13
O=C(CCCSc1nnnn1-c1cccc2ccccc12)c1ccc(F)cc1 | -2 | 32* | -3 | -9 | -5 | -20
O=C(CCn1cnc2ccccc2c1=O)Nc1nc(-c2ccc(Br)cc2)cs1 | 7.9* | / | / | -5 | / | /
CC1=NN(C(N)=S)C(=O)C1N=Nc1ccccc1C (configuration not stated) | -1 | 30* | -5 | 14 | 9 | -2
Cc1cc(C)c(S(=O)(=O)n2ccc(-c3ccc(OCCN(C)c4ccccn4)cc3)n2)c(C)c1 | 0 | 2 | -3 | -8 | -4 | 13
CCCn1cc(SCC(=O)NCc2ccc3c(c2)OCO3)c2ccccc21 | -2 | 16 | -4 | 3 | 2 | -19
CCc1ccc(C(=O)N2CCC(c3nc4ccccc4s3)CC2)cc1 | 1 | 37* | -6 | -3 | -6 | 8
CON1C(=O)C(=O)N(OC)C(C)(C)C1(C)C | -1 | / | / | -10 | / | /
Cc1cc(C)n(-c2nc3ccccc3nc2Nc2ccc(CC(=O)O)cc2)n1 | -2 | 15 | -3 | 12 | 4 | 13
Oc1ccc(N=C/C=C/c2cccc(Br)c2)cc1-c1nc2ccccc2s1 | -2 | / | / | 13 | / | /
CCn1c(Sc2nc(C)nc3scc(-c4cccs4)c23)n[nH]c1=O | 0 | 102* | -6 | 9 | 104* | 14
O=C(O)C1CCCCC1C(=O)Nc1nc(-c2cccs2)cs1 (configuration not stated) | -2 | 2 | 1 | -2 | -4 | -23
CCCCNC(=S)Nc1cc([N+](=O)[O-])ccc1C | 0 | / | / | 4 | / | /
COC(=O)c1ccc2c(c1)C(C)(C)C(/C=C/c1ccc(OC)c(OC)c1OC)=[N+]2C | 0 | 0 | -10 | -7 | 12 | 48*
Cc1cccc(C)c1OCC(O)Cn1c2ccccc2c2ccccc21 (configuration not stated) | -3 | 50* | -4 | -7 | -6 | 3
CCOCCN1CCN(c2c3c(nc4cc(-c5ccc(F)cc5)nn24)CCC3)CC1 | 1 | 19 | / | 6 | -2 | /
Cc1nc(NC(=O)c2ccccc2)sc1-c1csc(Nc2ccc(F)cc2)n1 | -2 | -3 | -5 | 8 | 33* | -1
COCCCN(C(=S)NC(=O)c1ccc(C(C)(C)C)cc1)c1c(N)n(Cc2ccccc2)c(=O)[nH]c1=O | -2 | / | / | -3 | / | /
Cn1c(N2CCOCC2)c(/C=N/OC(=O)c2ccc(F)cc2)c2ccccc21 | 1 | 34* | -2 | 18 | 42* | -4
COc1ccc(-c2cc(C(=O)N3CC4(C)CC3CC(C)(C)C4)no2)cc1 (configuration not stated) | -1 | 34* | 1 | -21 | -11 | -2
Cc1ccc(CNC(=O)c2cc3c(=O)n4ccccc4nc3n(CC3CCCO3)c2=N)cc1 (configuration not stated) | 8.3* | 0 | / | -12 | -1 | /
O=C(c1ccco1)N1c2ccccc2Sc2ccccc21 | -2 | 32* | -4 | 5 | 4 | 15
SMILES | GALR2 ag | PostGolgi ctrl | S1P2 agonist | GALR2 blocker | PostGolgi yeast | S1P2 blocker
NC(=O)C1CCN(CC(=O)Nc2cccc(C(=O)Nc3cccc(C(F)(F)F)c3)c2)CC1 | 0 | / | / | 6 | / | /
O=C(CCN1C(=O)C2C3C=CC(C3)C2C1=O)NCCN1CCCc2ccccc21 (configuration not stated) | 0 | 39* | -3 | -6 | -2 | 18
COC(=O)Nc1ccc(S(=O)(=O)N2CCN(c3ccc(F)cc3)CC2)cc1 | -2 | 38* | -3 | 5 | -9 | -15
N#CCSc1nc2scc(-c3cccs3)c2c(=O)n1CCc1ccccc1 | 0 | 32* | -4 | -1 | -3 | 6
Cn1nc(C(F)(F)F)c(C#N)c1N1CCN(c2ccccc2)CC1 | -2 | 72* | -2 | -6 | 10 | -1
CCOC(=O)N1CCN(C(=O)CSc2nnc(-c3cc(OC)cc(OC)c3)o2)CC1 | 0 | 0 | -4 | -6 | -12 | 15
